Screening results deposited in PubChem by National Center for Advancing Translational Sciences (NCATS).
Six1-Eya2 blk = qHTS Assay for Inhibitors of the Six1/Eya2 Interaction; Homeobox protein SIX1 (Homo sapiens) + Protein phosphatase EYA2 (Homo sapiens), …; 0.56% of 360,000 active; AlphaScreen GST-Six1/His-Eya2 binding, biochemical; active compounds read low; activity change, % (no concentration beside the values)
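AlphaScreen with GST-Six1 and His-Eya2 (5X mix: 250 nM and 500 nM), glutathione donor and nickel acceptor beads; buffer 50 mM Tris pH 8.0, 300 mM NaCl, 1 mM TCEP; 1 h at 37 C in the dark.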
TSHR antag = Antagonists of the Thyroid Stimulating Hormone Receptor: HTS campaign. 0.2% of 330,000 active. AID 504810, 2011. activity change, negative = inhibition, % at 11.5 µM. TSHR-expressing cells, TSH-stimulated cAMP HTRF, 2 h; active compounds read low;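 active means activity change below a set negative limit, meaning inhibition stronger than a set level, cut at about -70% in these data; inconclusive means activity change between two set negative limits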
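Freshly harvested TSHR cells receive pin-tooled compound, then EC80 TSH at 4nM final. After 2 hours at 37 deg C, antibody in lysis buffer and cAMP-d2 are added; 30 minutes at ambient temperature precede the HTRF read.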
Chronic BCR inh = qHTS Assay to Find Inhibitors of Chronic Active B-Cell Receptor Signaling; ABC-DLBCL IkBa-CBG/CBR reporter, luminescence ratio, 4 h; Potency, µM (titrated, usually from 46.1 µM), usual class: inhibitors; 0.05% of 340,000 active; active means well fitted inhibition curve with a large enough effect in the signal ratio, with a control signal flat, not every such curve was filed as active; inconclusive means small, poorly fitted or top-dose-only effect, or effect the other way, or a change in a side signal; the % refers to the signal ratio
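Doxycycline induced both beetle luciferases in TMD8 lymphoma cells; IKK-driven degradation limits the IkappaBalpha-fused green signal, while red luminescence normalises for cell number and nonspecific effects. Compounds tested up to 46 uM, 4 hrs.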
S-ASM inh = Inhibitors of Secretory Acid Sphingomyelinase (S-ASM): qHTS | 0.006% of 340,000 active | placental ASM, HMU-PC fluorogenic substrate, 60 min | Sphingomyelin phosphodiesterase (Homo sapiens), P17405 | Potency, µM (series often up to 57.5 µM), usual class: inhibitors; active means well fitted inhibition curve with a large enough effect; inconclusive means small, poorly fitted or top-dose-only effect; inactive means no such curve, though single readings can be large or run the other way
Target sequence (P17405 47-631 limits assumed): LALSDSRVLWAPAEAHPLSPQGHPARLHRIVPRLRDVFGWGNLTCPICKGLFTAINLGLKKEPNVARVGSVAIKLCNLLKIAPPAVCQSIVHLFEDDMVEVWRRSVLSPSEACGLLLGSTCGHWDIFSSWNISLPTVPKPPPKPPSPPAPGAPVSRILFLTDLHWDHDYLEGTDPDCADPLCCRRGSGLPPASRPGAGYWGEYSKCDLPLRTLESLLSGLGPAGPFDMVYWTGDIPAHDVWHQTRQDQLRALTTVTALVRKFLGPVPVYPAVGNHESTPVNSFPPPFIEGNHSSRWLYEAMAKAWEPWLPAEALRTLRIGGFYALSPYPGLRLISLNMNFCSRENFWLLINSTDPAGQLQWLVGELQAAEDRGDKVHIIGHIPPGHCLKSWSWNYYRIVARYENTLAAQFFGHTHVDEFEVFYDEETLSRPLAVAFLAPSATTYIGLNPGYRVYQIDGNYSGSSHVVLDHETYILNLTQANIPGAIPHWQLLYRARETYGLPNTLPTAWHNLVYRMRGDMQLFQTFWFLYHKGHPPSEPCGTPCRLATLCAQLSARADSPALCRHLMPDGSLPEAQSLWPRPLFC
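HMU-PC0 cleavage (9 uM final) by human placental ASM, 60 min at 37 °C following 10 min compound exposure at RT; stopped at pH 10, fluorescence Ex 386/Em 447 nm.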
CtBP-E1A inh = qHTS Assay for Inhibitors of the CtBP/E1A Interaction; CtBP / adenovirus E1A interaction (AlphaScreen); AlphaScreen GST-E1A/His-CtBP binding, 1536-well; active compounds read low; activity change, % (concentration not given with the values); 0.49% of 340,000 active
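Protein mix (5X: 125 nM each GST-E1A, His-CtBP) was incubated with pinned compound 2 h at 37 deg C in dark, in 50 mM Tris pH 8.0 buffer with 300 mM NaCl. Glutathione donor and nickel acceptor beads followed; AlphaScreen signal read after 1 h.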
Hits are given with their value; – = inactive; ? = inconclusive; · = not tested or not shown. Most compounds without a hit are left out; they make up all but 0.85% or so of the library. Unless noted, no stated cut-off is given here; in the data, active means activity change below about -65%; inconclusive means mostly about -30% to -63%; inactive means weaker than that.

SMILES	Six1-Eya2 blk	TSHR antag	Chronic BCR inh	S-ASM inh	CtBP-E1A inh
N#CC(C#N)=C1C=CC=CN1/C(=C\c1ccco1)C(=O)c1ccccc1	–	?	?	–	–
Cc1[nH]n(-c2ccc(Br)cc2)c(=O)c1/C=N/NC(=O)c1ccccc1	–	–	?	–	·
Cn1c(N/N=C/c2ccccc2)nc2sc3c(c2c1=O)CCC3	-70.9	–	–	–	?
CCOc1ccc(C2C3=C(Nc4nc(N)[nH]c(=O)c42)c2ccccc2C3=O)cc1 (stereo not drawn)	-71.6	–	–	?	–
COc1cccc(/C=N/NC(=O)CSCC(=O)Nc2ccccc2)c1O	-69.8	–	–	–	-85.2
CN(CC(=O)Nc1ccccc1C(F)(F)F)Cc1c(O)ccc2ccccc12	–	-98.6	–	–	–
O=C(CCCCC(=O)NN=Cc1ccccc1O)NN=Cc1ccccc1O	–	·	·	–	–
COc1cc(/C=C(/C#N)C(=O)Nc2ccccc2)ccc1OCc1ccc(C(=O)O)cc1	–	–	?	–	·
Cc1ccc(NC(=O)Cn2nc(-c3ccccc3)nc(Cc3ccc(Cl)cc3)c2=O)cc1	·	·	–	·	·
COc1ccc(N2CCN(C3CCCN(S(=O)(=O)c4ccc(C)cc4C)C3)CC2)cc1 (stereo not drawn)	?	–	–	–	-66.3
COc1ccc(S(=O)(=O)NCCc2csc3nc(-c4cccc(C)c4)nn23)cc1F	·	·	–	·	·
C/C(=N\NC(=O)c1cccc2ccccc12)c1ccccn1	-91	–	?	–	-92
CN(C(=O)CN1C(=O)S/C(=C\c2ccccc2Cl)C1=O)C1CCS(=O)(=O)C1 (stereo not drawn)	–	–	–	–	–
NC(COCc1ccccc1)c1csc(Nc2ccc(C(F)(F)F)cn2)n1 (stereo not drawn)	–	·	·	·	–
Cc1nn(-c2ccccc2)c(C)c1/C=C/C(=O)OCC(=O)Nc1ccc(S(N)(=O)=O)cc1	–	–	–	–	-87.9
Cc1ccccc1NC(=O)N1CCC(C(=O)c2ccc(F)cc2)CC1	–	–	–	–	–
O=C(N/N=C/C(Cl)=C\c1ccccc1)c1cnccn1	?	–	?	–	-85
Cc1[nH]n(-c2ccccc2)c(=O)c1/C=N/NC(=O)c1cccc(F)c1	-92.3	–	?	–	·
O=C(CSc1ccc(-c2ccccn2)nn1)c1ccccc1	-86.4	–	?	–	-87.7
CCc1ccc(NC(=O)C2CCN(S(=O)(=O)c3cccc(-c4noc(C)n4)c3)CC2)cc1	·	·	–	·	·
C/C(=N\NC(=O)C1COc2ccccc2O1)c1ccccn1 (stereo not drawn)	-91	–	?	–	-86
Cc1ccc(OCC(=O)N/N=C\c2c(C)[nH]n(-c3ccccc3)c2=O)c([N+](=O)[O-])c1	-90.6	–	–	–	-80.7
Cc1cc(Cl)ccc1OCC(=O)NNC(=O)C1CCN(c2ncnc3sc(C)c(C)c23)CC1	–	-71.6	?	–	·
CC(=C/c1ccccc1)/C=N/NC(=O)c1cnccn1	–	–	–	–	–
C/C(=N/NC(=O)COc1cc(C)ccc1C(C)C)C(=O)O	–	–	10µM	–	–
SMILES	Six1-Eya2 blk	TSHR antag	Chronic BCR inh	S-ASM inh	CtBP-E1A inh
CCSS(=O)(=O)c1cccc2cccnc12	-91.1	–	?	–	-90.5
Cc1c(CCC(=O)NCCCCCC(=O)O)c(=O)oc2cc3occ(-c4ccccc4)c3cc12	-68	–	–	–	·
COC(=O)c1cc(-c2ccc(Br)cc2)n[nH]1	–	–	?	–	–
O=S(=O)(O)c1cc(O)c2c(O)c(N=Nc3cc(Cl)ccc3O)c(S(=O)(=O)O)cc2c1	-74.7	–	–	–	-94.7
CCOC(=O)C(C)N1C(=O)S/C(=C\c2ccc(-c3ccccc3C(=O)O)o2)C1=O (stereo not drawn)	?	–	–	–	·
COc1ccc(F)cc1S(=O)(=O)NCC(c1ccco1)S(=O)(=O)c1cccs1 (stereo not drawn)	·	·	–	·	·
COc1ccc(C(=O)NCc2ccc3c(c2)CCN3C(=O)c2ccncc2)cc1	·	·	–	·	·
COc1cc(/C=C(\C#N)C(=O)NCc2ccccc2)ccc1OCc1ccc(C(=O)O)cc1	–	–	?	–	?
C=CC[n+]1ccc(/C=C2\C=Cc3cc(C)ccc3N2CC)c2ccccc21	-73	–	?	–	–
CCN1C(=O)/C(=C2/C=Cc3ccccc3N2CC)SC1=S	-84	–	?	–	·
